Measured values taken from the antibiotic and cytotoxicity screens of Wong et al. (2023).
About 3,300 (8.5%) of roughly 39,000 compounds were called active. The sample as a whole holds a higher share of actives than the screen did.

What follows are molecules tested on HepG2 (assay: cytotoxicity call (relative viability < 0.9)). Settings: 10 µM.
With C[C@H](CO)N1C[C@H](C)[C@H](CN(C)Cc2ccc(Oc3ccccc3)cc2)Oc2c(NC(=O)C3CCCCC3)cccc2C1=O the cytotoxicity call was “inactive”. In the case of COCCNC(=O)C[C@@H]1CC[C@H]2[C@@H](COC[C@H](O)CN2S(=O)(=O)c2ccccc2F)O1, the cytotoxicity call is reported as “inactive”. With C[C@H]1CN([C@@H](C)CO)C(=O)c2cccc(NC(=O)c3nc4ccccc4s3)c2O[C@H]1CN(C)Cc1ccc(Oc2ccccc2)cc1 the cytotoxicity call was “active”. With COc1ccc(CN(C)C[C@H]2Oc3c(NC(=O)Nc4ccc(C(F)(F)F)cc4)cccc3C(=O)N([C@@H](C)CO)C[C@@H]2C)cc1 the cytotoxicity call was “inactive”. With COc1cccc(C#Cc2ccc3c(c2)O[C@@H](CN(C)C(C)=O)[C@@H](C)CN([C@@H](C)CO)S3(=O)=O)c1 the cytotoxicity call was “active”. C[C@@H]1CN([C@@H](C)CO)C(=O)c2cc(NC(=O)Nc3ccc(F)cc3)ccc2O[C@@H]1CN(C)C(=O)Nc1ccc(C(F)(F)F)cc1 was tested, and the cytotoxicity call was “inactive”. In the case of COc1ccc2c3c(n(c2c1)C)[C@@H](CO)N(C[C@]13CCN(CC1)C(=O)c1ccccc1F)C(=O)Nc1ccc(cc1)F, the cytotoxicity call is reported as “inactive”. For C[C@@H]1CCCCO[C@@H](CN(C)Cc2ccc(C(=O)O)cc2)[C@H](C)CN([C@H](C)CO)C(=O)c2cc(NC(=O)CCC(F)(F)F)ccc2O1, the cytotoxicity call was “active”. For Cc1noc(C)c1NC(=O)N(C)C[C@@H]1Oc2ncc(C#CCN(C)C)cc2C(=O)N([C@H](C)CO)C[C@H]1C, the cytotoxicity call was “inactive”. With CN(C)CC(=O)N1[C@@H]2c3ccc(C4=CCCC4)c(=O)n3C[C@H]1[C@H](CO)[C@H]2C(=O)NCC1CC1 the cytotoxicity call was “inactive”. With C[C@H]1CN([C@@H](C)CO)C(=O)c2cc(NC(=O)Cc3cn(C)c4ccccc34)ccc2O[C@@H]1CN(C)S(C)(=O)=O the cytotoxicity call was “inactive”. With COc1ccc(S(=O)(=O)Nc2ccc3c(c2)C(=O)N([C@H](C)CO)C[C@H](C)[C@@H](CN(C)C(=O)Nc2cccc4ccccc24)OCCCC[C@H](C)O3)cc1 the cytotoxicity call was “active”. In the case of O=C(C[C@@H]1CC[C@H](NS(=O)(=O)c2ccc(F)cc2)[C@H](CO)O1)N1CCC(Cc2ccccc2)CC1, the cytotoxicity call is reported as “inactive”. With O=C(C[C@@H]1C[C@H]2c3cc(NC(=O)c4cccnc4)ccc3O[C@H]2[C@@H](CO)O1)NCc1cc(F)ccc1F the cytotoxicity call was “inactive”. For COc1ccc(S(=O)(=O)N(C)C[C@@H]2Oc3c(NC(=O)C4CC4)cccc3C(=O)N([C@H](C)CO)C[C@H]2C)cc1, the cytotoxicity call was “inactive”. For COc1ccc(S(=O)(=O)N(C)C[C@H]2OCCCC[C@@H](C)Oc3ccc(NC(=O)Nc4cccc5ccccc45)cc3C(=O)N([C@H](C)CO)C[C@H]2C)cc1, the cytotoxicity call was “inactive”. With O=C(O)CCCCCCC(=O)Nc1ccc([C@H]2O[C@@H](CSc3nc(-c4ccccc4)c(-c4ccccc4)o3)C[C@H](c3ccc([N+](=O)[O-])cc3)O2)cc1 the cytotoxicity call was “inactive”. In the case of Cn1c(=O)c2c(nc(SCSc3nc4c(c(=O)n(C)c(=O)n4C)n3C)n2C)n(C)c1=O, the cytotoxicity call is reported as “inactive”. With C[C@@H]1CN([C@@H](C)CO)C(=O)c2cccc(NC(=O)Nc3ccc(C(F)(F)F)cc3)c2O[C@H]1CN(C)Cc1ccc(-c2ccccc2)cc1 the cytotoxicity call was “inactive”. With CCOC(=O)CCCCCC(=O)Nc1ccc2c(c1)C(=O)N([C@@H](C)CO)C[C@H](C)[C@H](CN(C)S(C)(=O)=O)O2 the cytotoxicity call was “inactive”. In the case of C[C@H](CO)N1C[C@H](C)[C@H](CN(C)C(=O)Nc2ccc3c(c2)OCO3)OCCCC[C@H](C)Oc2ccc(NC(=O)Nc3ccccc3)cc2C1=O, the cytotoxicity call is reported as “inactive”. With COc1ccc(NC(=O)Nc2ccc3c(c2)C(=O)N([C@@H](C)CO)C[C@@H](C)[C@@H](CN(C)Cc2ccc4c(c2)OCO4)OCCCC[C@@H](C)O3)cc1 the cytotoxicity call was “inactive”. For COc1ccc(NC(=O)Nc2ccc3c(c2)CC(=O)N([C@@H](C)CO)C[C@@H](C)[C@H](CN(C)C(=O)Nc2cccc4ccccc24)O3)cc1, the cytotoxicity call was “inactive”. With C[C@@H]1CN([C@@H](C)CO)C(=O)c2cccc(NC(=O)C3CCCCC3)c2O[C@H]1CN(C)Cc1ccc(Cl)c(Cl)c1 the cytotoxicity call was “inactive”.
